Measured values as given in paper PMC4336329 (PLoS ONE, 2015).
About 14,000 (4.5%) of roughly 310,000 compounds showed an effect of 50% or more. Effects have a minus sign here. What follows is part of a selection rich in strong results, with near analogues and random picks from the rest.

biological target: human ether-à-go-go-related gene (hERG) potassium channel (human, UniProt Q12809); test: primary screen, population patch clamp on CHO cells stably expressing hERG; higher = less effect of the substance
Sequence (Q12809 whole entry, looked up): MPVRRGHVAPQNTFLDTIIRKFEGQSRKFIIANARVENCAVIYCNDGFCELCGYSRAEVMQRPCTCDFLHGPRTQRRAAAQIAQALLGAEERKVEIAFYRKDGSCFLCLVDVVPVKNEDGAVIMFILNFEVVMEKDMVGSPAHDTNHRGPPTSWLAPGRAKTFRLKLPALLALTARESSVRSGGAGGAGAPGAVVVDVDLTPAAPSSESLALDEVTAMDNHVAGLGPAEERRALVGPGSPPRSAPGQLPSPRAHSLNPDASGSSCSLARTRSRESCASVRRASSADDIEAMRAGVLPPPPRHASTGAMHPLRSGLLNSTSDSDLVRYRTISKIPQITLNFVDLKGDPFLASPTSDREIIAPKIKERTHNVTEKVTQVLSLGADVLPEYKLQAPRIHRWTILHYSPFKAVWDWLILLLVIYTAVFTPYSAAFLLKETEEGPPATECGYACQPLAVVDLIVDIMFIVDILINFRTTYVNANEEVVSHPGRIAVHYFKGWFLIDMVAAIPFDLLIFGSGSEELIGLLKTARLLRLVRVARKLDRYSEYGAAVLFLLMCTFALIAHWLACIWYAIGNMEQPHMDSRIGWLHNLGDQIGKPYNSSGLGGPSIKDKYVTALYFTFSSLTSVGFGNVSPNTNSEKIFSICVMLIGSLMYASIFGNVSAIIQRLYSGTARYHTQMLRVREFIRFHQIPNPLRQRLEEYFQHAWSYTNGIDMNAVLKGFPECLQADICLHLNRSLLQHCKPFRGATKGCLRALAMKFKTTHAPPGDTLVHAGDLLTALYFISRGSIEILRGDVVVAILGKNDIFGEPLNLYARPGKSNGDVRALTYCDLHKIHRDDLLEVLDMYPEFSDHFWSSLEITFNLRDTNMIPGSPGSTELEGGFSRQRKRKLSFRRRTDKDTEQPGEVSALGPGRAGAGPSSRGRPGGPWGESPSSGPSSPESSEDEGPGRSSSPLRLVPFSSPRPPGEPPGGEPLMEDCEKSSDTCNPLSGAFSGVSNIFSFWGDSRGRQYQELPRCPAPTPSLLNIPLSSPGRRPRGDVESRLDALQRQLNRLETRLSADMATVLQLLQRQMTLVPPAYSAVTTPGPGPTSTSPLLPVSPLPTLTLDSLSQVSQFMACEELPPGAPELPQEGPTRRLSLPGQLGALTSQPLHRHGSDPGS
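Also: peak tail current of the secondary pulse compared with the same well before compound.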

Row | Compound | hERG current change (%, negative = inhibition) at 10uM [%]
1 | Cc1ccccc1OC(=O)Cn1c(C(F)(F)F)nc2ccccc21 | 3.95
2 | COc1ccc(C(CNC(=O)COc2ccccc2)N2CCCCC2)cc1 (centres unmarked) | -29.3
3 | O=C(c1cccc(F)c1)N1CCN(c2ccc([N+](=O)[O-])c(N3CCOCC3)c2)CC1 | -25
4 | Cc1cccnc1NC(=O)c1ccc(S(=O)(=O)N2CCC(C)CC2)cc1 | -12.3
5 | O=C(Cn1c(=O)c2cccn2c2cccnc21)N1CCN(c2ccc(Cl)cc2)CC1 | -47
6 | COc1ccccc1OC[C@H](O)CO | 24
7 | COC(=O)c1ccc(CN2CCN(CC(C)C)C(CCO)C2)cc1 (centres unmarked) | -3.11
8 | O=C(CCSc1ccc(Cl)cc1)N1CCN(c2ncccn2)CC1 | -60.6
9 | COc1cc2c(cc1OC)CN(C(=O)c1ccc(OC)c([N+](=O)[O-])c1)CC2 | 4.43
10 | Cc1cc2nc(C3CCN(Cc4nnnn4Cc4cccs4)CC3)[nH]c2cc1C | -83
11 | O=C(NCCN1CCN(c2ccccc2)CC1)C1(S(=O)(=O)c2ccc(Cl)cc2)CC1 | -50.2
12 | CCN(CC)CCn1c(N)c(S(=O)(=O)c2ccccc2)c2nc3ccccc3nc21 | -49.4
13 | Cc1ccc(NC(=O)[C@@H](C)NC(=O)[C@@H]2Cc3ccccc3CN2)cc1 | -14.9
14 | Cc1oc(C(C)(C)C)cc1C(=O)N1CCN(c2ccc(C(F)(F)F)cn2)CC1 | -5.33
15 | CCCn1c(SCC(=O)Nc2sc(C)c(C)c2C#N)nnc1C(C)C | -9.76
16 | CN1CCN(CCCN2c3ccccc3Sc3ccc(S(=O)(=O)N(C)C)cc32)CC1.CS(=O)(=O)O | -57.4
17 | CCn1cc(CN2CCCC(CO)(Cc3ccc(F)cc3)C2)c2ccccc21 (centres unmarked) | -32
18 | COc1ccc(-c2cc3ccccc3n2CC(O)CNCCO)cc1.O=C(O)C(=O)O (centres unmarked) | 3.61
19 | O=C(COc1ccc2oc(-c3ccccc3)cc(=O)c2c1)Nc1ccccc1 | -2.43
20 | O=C(Cn1nc(C(=O)O)c2ccccc2c1=O)NCC1CCCO1 (centres unmarked) | 20
21 | CCCCSc1nnc([C@@H]2CCCN2C(=O)OC(C)(C)C)o1 | -12.2
22 | CCCC(C(=O)OCCN(CC)CC)(c1ccccc1)c1ccccc1.Cl | -53.9
23 | N#Cc1nc(COc2ccc(F)cc2)oc1N1CCN(Cc2ccccc2)CC1 | -75.3
24 | CC(C)[C@@H](C(=O)NC1CCCC1)N1C(=O)N2CCc3c([nH]c4ccccc34)[C@@]2(C)C1=O | -12.4

Row | Compound | hERG current change (%, negative = inhibition) at 10uM [%]
25 | Cl.O=S(=O)(c1cccs1)N1CCN(C/C=C/c2ccccc2)CC1 | -49.3
26 | CCOC(=O)c1ccc(N=C2C(=S)N(c3ccc(C(=O)OCC)cc3)C(=N)N2/N=C/c2ccccc2)cc1 | -52.7
27 | CC(=O)c1ccc(N2CCN(C(=O)Nc3ccc(C(C)C)cc3)CC2)cc1 | -63.7
28 | COc1ccccc1NC(=O)C(C)N1CCN(C/C=C/c2ccccc2)CC1 (centres unmarked) | -74.5
29 | COC(=O)C1CCN(c2ccc([N+](=O)[O-])cc2)CC1 | -21.7
30 | Cc1ccc(N(CCCCN2C(=O)c3ccccc3C2=O)C(=O)c2cccc([N+](=O)[O-])c2)cc1 | -59.5
31 | O=C(Nc1ccc(CN2CCCCC2)cc1)c1cccc(F)c1 | -40
32 | COc1cc(O)c(C(CC(=O)N2CCCC(C)C2)c2cc(OC)c(OC)c(OC)c2)c(OC)c1 (centres unmarked) | 2.69
33 | CCOC(=O)C1CCCN(CC(O)COc2cccc(C)c2)C1.Cl (centres unmarked) | -23.7
34 | COc1ccc(-n2nnnc2SCC(=O)Nc2nc3c(s2)CCCC3)cc1 | 9.26
35 | Cc1c(C)n(-c2ccccc2)c2ncnc(NCCN(C)C)c12 | -4.04
36 | Cc1cc(N2CCN(Cc3cn(C)nc3-c3ccccc3F)CC2)cc(C)n1 | -35
37 | Clc1ccc(COc2ccccn2)cc1Cl | -6.01
38 | CC(C)(C)NC(=O)c1ccc(NC(=O)c2ccccc2-c2ccccc2C(=O)O)cc1 | 25.2
39 | O=C(CCC1CCN(Cc2ccccc2O)CC1)NC1CC1 | -23.7
40 | COc1ccc(CNCc2ccncc2)c(OC)c1.Cl | -0.685
41 | O=C(NCCCN1CCOCC1)C1CC(=O)N(c2ccccc2)C1 (centres unmarked) | 12.1
42 | O=c1cc(CSc2nnc(Nc3ccccc3)s2)nc2sccn12 | -27.6
43 | COc1ccc(NC2(c3ccccc3)OC(=O)c3ccccc32)cc1 (centres unmarked) | 1.2
44 | O=C(C1CCCN(Cc2nc(-c3ccc(Cl)cc3)no2)C1)N1CCOCC1 (centres unmarked) | 1.39
45 | O=C(NCC(=O)N(c1cccnc1)C(C(=O)NC1CCCC1)c1ccccc1F)c1ccco1 (centres unmarked) | -0.301
46 | CC(NC(=O)[C@H](NC(=O)[C@@H]1Cc2ccccc2CN1)c1ccccc1)c1ccccc1 (some centres unmarked) | -32.9
47 | O=C(CO/N=C/c1c(Cl)cccc1Cl)NNC(=O)c1ccc(Cl)cc1 | 8.46
